Source: the supplement of paper PMC12645437, “Orthogonal IMiD-Degron Pairs Induce Selective Protein Degradation in Cells” (ACS Chemical Biology, 2025)
In all, about 8,300 sequences were measured (“log2 fold change of degron read counts, EGFP-low vs EGFP+ sorted cells (limma voom), compound-induced degradation”: median about -1.1, highest 2% from about 3.2 on). Many of the other results were omitted from the sample, so the highest values are more common in it than they were.

Molecular target: T1, CRBN, Q96SW2
T1 chain: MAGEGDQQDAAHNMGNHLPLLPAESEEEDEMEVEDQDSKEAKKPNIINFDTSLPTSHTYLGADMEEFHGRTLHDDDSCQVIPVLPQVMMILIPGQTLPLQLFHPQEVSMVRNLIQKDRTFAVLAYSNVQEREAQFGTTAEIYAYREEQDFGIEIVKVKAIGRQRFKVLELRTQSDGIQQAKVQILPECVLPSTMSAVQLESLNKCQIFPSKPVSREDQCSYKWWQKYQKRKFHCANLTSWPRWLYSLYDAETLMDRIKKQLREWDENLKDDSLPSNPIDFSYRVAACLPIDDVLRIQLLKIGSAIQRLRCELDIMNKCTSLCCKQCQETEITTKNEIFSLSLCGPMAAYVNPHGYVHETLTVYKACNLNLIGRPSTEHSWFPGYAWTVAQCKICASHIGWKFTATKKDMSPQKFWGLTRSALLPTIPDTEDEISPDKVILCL
Experiment: log2 fold change of degron read counts, EGFP-low vs EGFP+ sorted cells (limma voom), compound-induced degradation; higher = more compound-induced degradation of the degron-EGFP fusion; degrons are variants of IKZF1/3 zinc finger 2; compound dose not given here
Conditions: Jurkat, 18 h

[1] = compound: compound 19 (5-tert-butyl-thalidomide)
[2] = compound: compound 22 (5-morpholino-thalidomide)
[3] = compound: compound 33 (diphenyl IMiD analogue)
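Also: pooled lentiviral library of zinc finger degron-EGFP fusions in mCherry-positive Jurkat cells, FACS-sorted after compound exposure, with degron abundance counted by next-generation sequencing.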

FWCEICGHWFTQKGNLLRHIKL [46F_47W_49E_50I_52G_53H_54W_55F_67L_, Q9UKT9]
log2 fold change of degron read counts [1]: -1.25 | log2 fold change of degron read counts [2]: -1.77 | log2 fold change of degron read counts [3]: -1.42 | log2 fold change of degron read counts (compound: thalidomide): -1.28

FVCEICGAWFTQKGNLLRHIKL [46F_47V_49E_50I_52G_53A_54W_55F_67L_, Q9UKT9]
log2 fold change of degron read counts [1]: -1.2 | log2 fold change of degron read counts [2]: -0.828 | log2 fold change of degron read counts [3]: 0.741 | log2 fold change of degron read counts (compound: thalidomide): 0.583

FSCNICGASFTQKGNLLRHIKL [46F_47S_49N_50I_52G_53A_54S_55F_67L_, Q9UKT9]
log2 fold change of degron read counts [1]: 1.66 | log2 fold change of degron read counts [2]: 1.77 | log2 fold change of degron read counts [3]: 1.15 | log2 fold change of degron read counts (compound: thalidomide): 0.544

FCCPQCGAMFTQKGNLLRHIKL [46F_47C_49P_50Q_52G_53A_54M_55F_67L_, Q9UKT9]
log2 fold change of degron read counts [1]: -1.18 | log2 fold change of degron read counts [2]: -1.69 | log2 fold change of degron read counts [3]: 0.335 | log2 fold change of degron read counts (compound: thalidomide): -0.935

LYCNQCGFVCTQKGNLLRHIKL [46L_47Y_49N_50Q_52G_53F_54V_55C_67L_, Q9UKT9]
log2 fold change of degron read counts [1]: -0.977 | log2 fold change of degron read counts [2]: -0.96 | log2 fold change of degron read counts [3]: -1.36 | log2 fold change of degron read counts (compound: thalidomide): -1.76

FHCNQCGAVFTQKGNLLRHIKL [46F_47H_49N_50Q_52G_53A_54V_55F_67L_, Q9UKT9]
log2 fold change of degron read counts [1]: -1.89 | log2 fold change of degron read counts [2]: -2.19 | log2 fold change of degron read counts [3]: -1.71 | log2 fold change of degron read counts (compound: thalidomide): -2

FDCNVCGATFTQKGNLLRHIKL [46F_47D_49N_50V_52G_53A_54T_55F_67L_, Q9UKT9]
log2 fold change of degron read counts [1]: -1.91 | log2 fold change of degron read counts [2]: -2.32 | log2 fold change of degron read counts [3]: -1.24 | log2 fold change of degron read counts (compound: thalidomide): -1.1

FECPICGHYFTQKGNLLRHIKL [46F_47E_49P_50I_52G_53H_54Y_55F_67L_, Q9UKT9]
log2 fold change of degron read counts [1]: -2.41 | log2 fold change of degron read counts [2]: -2.69 | log2 fold change of degron read counts [3]: -1.81 | log2 fold change of degron read counts (compound: thalidomide): -1.2

FECDVCGAWFTQKGNLLRHIKL [46F_47E_49D_50V_52G_53A_54W_55F_67L_, Q9UKT9]
log2 fold change of degron read counts [1]: -3.45 | log2 fold change of degron read counts [2]: -3.71 | log2 fold change of degron read counts [3]: -2.2 | log2 fold change of degron read counts (compound: thalidomide): -2.52

FQCNICGAAFTQKGNLLRHIKL [46F_47Q_49N_50I_52G_53A_54A_55F_67L_, Q9UKT9]
log2 fold change of degron read counts [1]: 1.01 | log2 fold change of degron read counts [2]: 2.28 | log2 fold change of degron read counts [3]: 1.53 | log2 fold change of degron read counts (compound: thalidomide): 3.39

FRCNICGAAFTQKGNLLRHIKL [46F_47R_49N_50I_52G_53A_54A_55F_67L_, Q9UKT9]
log2 fold change of degron read counts [1]: 1.09 | log2 fold change of degron read counts [2]: 1.5 | log2 fold change of degron read counts [3]: 1.96 | log2 fold change of degron read counts (compound: thalidomide): 1.32

FYCNICGAAFTQKGNLLRHIKL [46F_47Y_49N_50I_52G_53A_54A_55F_67L_, Q9UKT9]
log2 fold change of degron read counts [1]: 2.66 | log2 fold change of degron read counts [2]: 2.97 | log2 fold change of degron read counts [3]: 1.81 | log2 fold change of degron read counts (compound: thalidomide): -0.259

FECNICGAAFTQKGNLLRHIKL [46F_47E_49N_50I_52G_53A_54A_55F_67L_, Q9UKT9]
log2 fold change of degron read counts [1]: 0.374 | log2 fold change of degron read counts [2]: -0.891 | log2 fold change of degron read counts [3]: 1.05 | log2 fold change of degron read counts (compound: thalidomide): 2.1

FWCNICGAAFTQKGNLLRHIKL [46F_47W_49N_50I_52G_53A_54A_55F_67L_, Q9UKT9]
log2 fold change of degron read counts [1]: 2.29 | log2 fold change of degron read counts [2]: 3.32 | log2 fold change of degron read counts [3]: 1.66 | log2 fold change of degron read counts (compound: thalidomide): 0.348

FACNICGAAFTQKGNLLRHIKL [46F_47A_49N_50I_52G_53A_54A_55F_67L_, Q9UKT9]
log2 fold change of degron read counts [1]: 2.77 | log2 fold change of degron read counts [2]: 2.64 | log2 fold change of degron read counts [3]: 0.592 | log2 fold change of degron read counts (compound: thalidomide): 0.334

FCCEQCGANFTQKGNLLRHIKL [46F_47C_49E_50Q_52G_53A_54N_55F_67L_, Q9UKT9]
log2 fold change of degron read counts [1]: -1.5 | log2 fold change of degron read counts [2]: -1.89 | log2 fold change of degron read counts [3]: -0.599 | log2 fold change of degron read counts (compound: thalidomide): -1.3

FHCPICGHPFTQKGNLLRHIKL [46F_47H_49P_50I_52G_53H_54P_55F_67L_, Q9UKT9]
log2 fold change of degron read counts [1]: 0.356 | log2 fold change of degron read counts [2]: -0.486 | log2 fold change of degron read counts [3]: 1.11 | log2 fold change of degron read counts (compound: thalidomide): -0.0778

LFCEICGFMCTQKGNLLRHIKL [46L_47F_49E_50I_52G_53F_54M_55C_67L_, Q9UKT9]
log2 fold change of degron read counts [1]: 3.2 | log2 fold change of degron read counts [2]: 3.12 | log2 fold change of degron read counts [3]: 1.56 | log2 fold change of degron read counts (compound: thalidomide): 1.17

FRCEICGRIFTQKGNLLRHIKL [46F_47R_49E_50I_52G_53R_54I_55F_67L_, Q9UKT9]
log2 fold change of degron read counts [1]: -2.12 | log2 fold change of degron read counts [2]: -2.31 | log2 fold change of degron read counts [3]: -0.593 | log2 fold change of degron read counts (compound: thalidomide): -0.94

FSCNQCGAVFTQKGNLLRHIKL [46F_47S_49N_50Q_52G_53A_54V_55F_67L_, Q9UKT9]
log2 fold change of degron read counts [1]: -1.79 | log2 fold change of degron read counts [2]: -1.84 | log2 fold change of degron read counts [3]: -0.0126 | log2 fold change of degron read counts (compound: thalidomide): -1.8

FQCEVCGAKFTQKGNLLRHIKL [46F_47Q_49E_50V_52G_53A_54K_55F_67L_, Q9UKT9]
log2 fold change of degron read counts [1]: 0.414 | log2 fold change of degron read counts [2]: 2.98 | log2 fold change of degron read counts [3]: 0.135 | log2 fold change of degron read counts (compound: thalidomide): 3.4

FACEVCGAKFTQKGNLLRHIKL [46F_47A_49E_50V_52G_53A_54K_55F_67L_, Q9UKT9]
log2 fold change of degron read counts [1]: 3.92 | log2 fold change of degron read counts [2]: 2.02 | log2 fold change of degron read counts [3]: -1.57 | log2 fold change of degron read counts (compound: thalidomide): 0.889

FLCEVCGAKFTQKGNLLRHIKL [46F_47L_49E_50V_52G_53A_54K_55F_67L_, Q9UKT9]
log2 fold change of degron read counts [1]: 0.27 | log2 fold change of degron read counts [2]: -1.55 | log2 fold change of degron read counts [3]: -0.283 | log2 fold change of degron read counts (compound: thalidomide): 1.49

FKCEVCGAKFTQKGNLLRHIKL [46F_47K_49E_50V_52G_53A_54K_55F_67L_, Q9UKT9]
log2 fold change of degron read counts [1]: -1.41 | log2 fold change of degron read counts [2]: -3.28 | log2 fold change of degron read counts [3]: -3.54 | log2 fold change of degron read counts (compound: thalidomide): -1.57

FDCEVCGAKFTQKGNLLRHIKL [46F_47D_49E_50V_52G_53A_54K_55F_67L_, Q9UKT9]
log2 fold change of degron read counts [1]: 1.57 | log2 fold change of degron read counts [2]: -0.744 | log2 fold change of degron read counts [3]: -2.09 | log2 fold change of degron read counts (compound: thalidomide): 0.993

FECEVCGAKFTQKGNLLRHIKL [46F_47E_49E_50V_52G_53A_54K_55F_67L_, Q9UKT9]
log2 fold change of degron read counts [1]: 0.451 | log2 fold change of degron read counts [2]: -1.55 | log2 fold change of degron read counts [3]: -0.965 | log2 fold change of degron read counts (compound: thalidomide): 2.59

FMCEVCGAKFTQKGNLLRHIKL [46F_47M_49E_50V_52G_53A_54K_55F_67L_, Q9UKT9]
log2 fold change of degron read counts [1]: 0.0707 | log2 fold change of degron read counts [2]: -0.168 | log2 fold change of degron read counts [3]: 0.454 | log2 fold change of degron read counts (compound: thalidomide): 0.604

FGCEVCGAKFTQKGNLLRHIKL [46F_47G_49E_50V_52G_53A_54K_55F_67L_, Q9UKT9]
log2 fold change of degron read counts [1]: 3.69 | log2 fold change of degron read counts [2]: 1.3 | log2 fold change of degron read counts [3]: -1.12 | log2 fold change of degron read counts (compound: thalidomide): 1.16

FICEVCGAKFTQKGNLLRHIKL [46F_47I_49E_50V_52G_53A_54K_55F_67L_, Q9UKT9]
log2 fold change of degron read counts [1]: -0.59 | log2 fold change of degron read counts [2]: 2.35 | log2 fold change of degron read counts [3]: 0.972 | log2 fold change of degron read counts (compound: thalidomide): 2.68

FWCEVCGAKFTQKGNLLRHIKL [46F_47W_49E_50V_52G_53A_54K_55F_67L_, Q9UKT9]
log2 fold change of degron read counts [1]: 3.74 | log2 fold change of degron read counts [2]: 3.86 | log2 fold change of degron read counts [3]: 1.64 | log2 fold change of degron read counts (compound: thalidomide): 1.54

FSCEVCGAKFTQKGNLLRHIKL [46F_47S_49E_50V_52G_53A_54K_55F_67L_, Q9UKT9]
log2 fold change of degron read counts [1]: 3.08 | log2 fold change of degron read counts [2]: 1.75 | log2 fold change of degron read counts [3]: -0.985 | log2 fold change of degron read counts (compound: thalidomide): 1.45

FRCEVCGAKFTQKGNLLRHIKL [46F_47R_49E_50V_52G_53A_54K_55F_67L_, Q9UKT9]
log2 fold change of degron read counts [1]: -0.518 | log2 fold change of degron read counts [2]: -0.4 | log2 fold change of degron read counts [3]: 0.471 | log2 fold change of degron read counts (compound: thalidomide): 1.09
